A selection follows.
aSyn UTR act: Activators working through SNCA 5'UTR binding (MLPCN); alpha-synuclein 5'UTR reporter, activators screen; activity score, % (tested at 7.5 µM), hits read low; 300,000 tested, 7.1% active; AID 1814; in the data active = activity score below about -60%
The depositor's hits bear a star.

SMILES	aSyn UTR act
C=CCn1c(O)c(N=NC(=S)Nc2ccccc2C)c2cc(S(=O)(=O)N3CCOCC3)ccc21	79.5
CC(C)c1cc(C(=O)NCCc2ccccc2)no1	-200.7*
O=C(N/N=C/c1cc2c(cc1[N+](=O)[O-])OCO2)c1ccccn1	-81.2*
COC(=O)Cc1csc(Nc2ccccc2Cl)n1	-86.1*
CC(C)(C)C1CCC(C(=O)Nc2nccs2)CC1 (stereo not drawn)	-101.5*
Cc1[nH]c2ccccc2c(=O)c1C(=O)/C=C/c1ccccc1	-280.5*
c1ccc(COc2ccc(OCCCn3cncn3)cc2)cc1	-101.5*
O=C1c2ccc3c4c(ccc(c24)C(=O)N1c1cccc(O)c1)C(=O)N(c1cccc(O)c1)C3=O	68.1
c1ccc(COc2ccc(OCCOCCn3cncn3)cc2)cc1	-117.5*
Nc1nc(Nc2ccccc2)nc(N2CCCC2)c1[N+](=O)[O-]	-81.5*
CCNc1oc(/C=C/c2ccc(OCC)cc2)nc1C#N	-188.1*
C/C(=N\NC(=O)c1cccs1)c1ccc2ccccc2c1	-92.1*
CCCCCCCCSc1nnc(-c2ccc(OC)cc2)o1	111.2
O=C(c1ccc(CS(=O)Cc2ccccc2Cl)o1)N1CCN(c2ccccn2)CC1 (stereo not drawn)	-84.9*
Cc1occc1C(=O)N/N=C/c1ccc(Br)s1	-149.0*
CCCOc1ccc(-c2csc(N)n2)cc1[N+](=O)[O-]	-81.2*
O=C1C(C=Nc2ccccc2O)=C(O)c2ccccc21	-185.8*
O=C(Nc1ccc2c(c1)oc1ccccc12)N1CCOCC1	-139.6*
CC1CCc2nc(NC(=O)Nc3ccc4c(c3)OCO4)sc2C1 (stereo not drawn)	-123.0*
COc1ccc(C(CC(=O)Nc2ccccn2)N2Cc3ccccc3C2=O)cc1 (stereo not drawn)	-113.4*
CCOC(=O)C1CCCCN1C(=O)CCc1c(C)nc2cc(-c3ccccc3)nn2c1C (stereo not drawn)	75.9
CCCCOc1ccc(Br)cc1/C(C)=N/NC1=NCCN1	121.5
Cc1c(C(=O)O)cccc1-c1ccc(/C=N/Nc2ccc(Br)cc2)o1	-144.6*
CCN(CC)CCCNc1oc(/C=C/c2ccccc2)nc1C#N	-63.8*
CCOC(=O)C(NC(=O)c1ccccc1Cl)(Nc1ccc(C)c(C)c1)C(F)(F)F (stereo not drawn)	-80.8*
SMILES	aSyn UTR act
O=C(Nc1cnccn1)Nc1ccc(Cl)cc1Cl	-62.2*
CC1CC1C(=O)OCC(=O)Nc1ccc(N=Nc2ccccc2)cc1 (stereo not drawn)	-107.2*
Nc1c(C(=O)Nc2ccc3c(c2)OCCO3)nnn1CCc1ccccc1	-126.4*
O=C(Nc1nc2ccccc2[nH]1)c1cccc(Cl)c1	-151.1*
CCN(CC)c1ccc(-c2nc3cnccc3n2C)cc1	-111.0*
CCc1ccc(NC2=NCC(c3ccccc3)S2)cc1 (stereo not drawn)	-140.3*
O=C(Nc1cnc2sc3c(n2c1=O)CCCC3)c1ccc(F)cc1	-105.0*
COc1cccc(C(=O)Nc2ccc3[nH]ncc3c2)c1	-75.8*
CCCS(=O)(=O)c1nc(S(=O)(=O)c2ccc(C)cc2)c(N2CCN(CCO)CC2)s1	-97.8*
Cc1cc(Cl)cc2c(N=Nc3ccccc3C(=O)O)c(O)[nH]c12	-67.6*
COc1cccc(-c2nc(N3CCN(C)CC3)c3ccccc3n2)c1O	-165.0*
COc1ccccc1CCc1nnc(CCC(=O)N(C)Cc2cccc3cnccc23)o1	-131.5*
O=C(Nc1ccc2c(c1)C(=O)OC2)c1ccc(F)cc1F	-63.1*
COc1ccc(/C=N/NC(=O)c2cccc(NC(=O)c3ccccc3Cl)c2)cc1	-99.4*
COc1ccc(-c2nnc(SCC(=O)N3CCOCC3)o2)cc1	-105.4*
Cc1ccc(C(=O)c2nc3c(n2O)CCCC3)cc1	-86.3*
CCOC(=O)c1cn(-c2ccc([N+](=O)[O-])cc2)c2cc(Cl)c([N+](=O)[O-])cc2c1=O	-110.0*
Cn1ccsc1=NC(=O)c1ccc([N+](=O)[O-])o1	-160.8*
C/C(=N\NC(=O)c1ccc([N+](=O)[O-])cc1Cl)c1ccccc1	-148.5*
N/C(=N\OC(=O)c1cccs1)c1ccc(Cl)cc1	-104.0*
FC(F)(F)c1cccc(-c2ccc(-c3csnn3)o2)c1	-84.8*
Cc1nnc(NC(=O)c2ccc(S(=O)(=O)C(F)F)cc2)s1	-78.4*
Oc1ccc(C=Nc2ccccc2-c2nc3ccccc3[nH]2)c(O)c1	-124.7*
Cc1ccc(O)c(C=Nc2cc(C)ccc2O)c1	-91.7*
Cc1ccc(O)c(N=CC2=C(O)c3ccccc3C2=O)c1	-156.2*
SMILES	aSyn UTR act
Cc1ccc(CSCC(=O)Nc2ccccc2F)cc1	-81.3*
c1ccc(CSCc2nc3ccccc3[nH]2)cc1	-90.9*
O=C(c1ccc(Cl)cc1)c1coc2ccc(O)cc12	-128.3*
Cc1ccc(/C=C/C(=O)Nc2ncc(C)s2)o1	-206.7*
CCc1ccc2nc(NC(=O)CCCc3cccs3)sc2c1	-81.2*
O=C(O)c1ccc(N=NN2CCCCC2)cc1	-85.2*
CC(=O)Nc1cccc(C(=O)N/N=C/c2ccc(F)cc2)c1	-115.1*
CCN(CC)CCNC(=O)c1ccc(NC(=O)c2ccc(S(=O)(=O)N3CCCCCC3)cc2)cc1	-64.0*
COc1cccc(N2CCN(c3cnc4ccccc4n3)CC2)c1	-116.4*
O=C(NCCO)c1ccc(CSc2nc3ccccc3[nH]2)cc1	-66.1*
Cc1nn(-c2cc(C)c3ccccc3n2)c2c1CCC2	-90.1*
CCc1ccc(NC(=O)N2CCC(c3ccccc3)C2)cc1 (stereo not drawn)	-171.7*
Cc1ccc(NC(=O)c2cc(C)n(-c3ccccc3)c2C)cc1	105.6
CN(c1ccc(C(=O)Nc2ccc3c(c2)OCCO3)cc1)S(C)(=O)=O	-149.4*
CCN1CCN(Cc2ccc(OCc3ccccc3)cc2)CC1	-77.3*
Cc1ccc(-c2nc(-c3cccnc3)no2)cc1	-78.1*
COc1ccc(C(=O)Nc2cc3c(oc2=O)CCCC3=O)cc1	-68.6*
N=c1c(S(=O)(=O)c2ccc(Br)cc2)cc2c(=O)n3ccccc3nc2n1C1CCCC1	49.9
CCC(C)(C)c1ccc(Oc2cccc(C(=O)O)c2)cc1	-94.6*
C=CCNc1ncnc2c1[nH]c1ccc(C)cc12	-183.9*
CCOc1ccccc1C(=O)Nc1cccc(-c2ccc(N3CCOCC3)nn2)c1	-127.2*
Oc1cccc(/C=N/c2c(-c3ccco3)nc3ccccn23)c1	-71.5*
CCN(CC)S(=O)(=O)c1cccc(C(=O)N/N=C(\C)c2ccc(O)cc2O)c1	110.6
COc1ccccc1/C=N/NC(=O)c1csc(C)c1C	-77.8*
CCN(CC)C(=O)c1cc(-c2ccc3c(c2)OCO3)on1	-132.0*
SMILES	aSyn UTR act
C(=C\c1nc(N2CCCC2)c2ccccc2n1)/c1ccccc1	-105.8*
Cc1c(C)c2ccc(OCC(=O)Nc3nccs3)cc2oc1=O	66.2
Cc1[nH]n(-c2ccccc2)c(=O)c1N=Nc1ccccc1O	50.0
O=c1cc2[nH]c3ccccc3c(=O)n2nc1-c1ccccc1	-125.2*
O=C1c2ccccc2NC(c2ccc(O)cc2)N1/N=C/c1ccc(O)cc1 (stereo not drawn)	-122.2*
CC(/C=N/NC(=O)Cc1cccn1C)=C\c1ccccc1	-118.4*
CCOc1ccc(NC(=S)c2ccncc2)cc1	-109.7*
Cc1ccnc(NC(=S)NC(=O)c2ccco2)c1	-140.5*
Cc1cccc(/C(N)=N/OC(=O)CCCc2ccccc2)c1	-88.8*

Assay outcomes (PubChem BioAssay)
